Screens: PubChem, Sanford-Burnham Center for Chemical Genomics
TWEAK Fn14 block = TWEAK-Fn14 signaling inhibition. actives 2% (n = 360,000). inhibition, % at 10 µM. AID 1159606. TWEAK-stimulated Fn14 reporter cells, luciferase luminescence, 8 h; in the data active = inhibition above about 50%
HIF-2a inh = HIF-2a inhibition | AID 624352 | actives 0.72% (n = 360,000) | inhibition, % at 18.8 µM | 786-0 RCC cells HIF-2a reporter, luciferase luminescence, overnight;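 active = inhibition of the luminescence signal of 40% or more relative to plate controls, in a single-dose primary screen at 18.75 µM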
Peg3 promoter = inhibitors of Peg3 promoter | HeLa PEG-Prom luciferase reporter, luminescence, overnight | inhibition, % at 20 µM | actives 1.7% (n = 360,000) | AID 588405;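 active = inhibition of at least 50% at 20 µM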
KKLEB cytotox = CF airway cell cytotoxicity counter-screen | actives 0.36% (n = 360,000) | KKLEB CF airway cells viability, ATPlite luminescence, overnight; stronger effect = lower value; cells stimulated with P. aeruginosa culture filtrate | activity change (cytotoxicity), % at 5 µM;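 active = corrected activity change at or below -50% at 5 µM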
TROY signal inh = blocks TROY-dependent signaling in reporter cells. Q293 LMP1-TROYcd NF-kB luciferase reporter, 4 h. inhibition, % at 10 µM. actives 0.98% (n = 360,000). AID 1347056;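 active = compounds whose plate-normalised and pattern-corrected inhibition of the luciferase reporter signal at the single screening dose is 50% or more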
CF NFkB inh = cystic fibrosis NF-kB activation inhibition. KKLEB NF-kB-GFP reporter, PAF-induced, GFP fluorescence overnight. inhibition, % at 5 µM. actives 0.86% (n = 360,000);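 active = at least 50% inhibition at 5 µM, scaled per plate between neutral and stimulator controls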;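 also: PAF is a Pseudomonas aeruginosa culture filtrate used as stimulus; plate controls were PAF-stimulated DMSO wells for no effect and unstimulated DMSO wells for full effect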
Starred values were filed as active, the others as inactive; / = not tested or not shown. In the library only some 4% were active in any assay of this set; here they are far more common.

SMILES | TWEAK Fn14 block | HIF-2a inh | Peg3 promoter | KKLEB cytotox | TROY signal inh | CF NFkB inh
O=C(c1ccccn1)N1CCCC(N2CCN(c3cccc(C(F)(F)F)c3)CC2)C1 (configuration not stated) | -12 | -57 | -22 | -10 | -11 | 5
C(=C\c1nc2ccccc2[nH]1)/c1ccccc1 | 75* | -6 | -91 | 16 | 34 | 5
CC1CN(c2ccc([N+](=O)[O-])c(NCCOc3ccccc3)c2)CC(C)N1 (configuration not stated) | -28 | -6 | 29 | -1 | -45 | 11
COc1ccc(NCc2ccc(OC)c(Cn3ccnc3)c2)c(OC)c1 | -8 | -8 | -5 | -11 | 2 | 16
CCCCOC(=O)C1C2C=C[C@]3(CN(C(C)c4ccc(OC)cc4)C(=O)[C@H]13)O2 (some centres not stated) | 89* | 8 | 15 | 0 | / | -19
CN(C(=O)Nc1ccccc1)C1CCCc2ccccc21 (configuration not stated) | -5 | -96 | -94 | 2 | -7 | 5
CC1(C(=O)NCc2ccccc2)CCC(=O)N1C1CCN(Cc2ccccc2)CC1 (configuration not stated) | 6 | 8 | / | / | 16 | /
COc1cccc(N=Nc2ccc3ccccc3c2O)c1 | 75* | -73 | -114 | -30 | 58* | -18
O=c1nc(N/N=C/C=C/c2ccccc2)cn[nH]1 | 70* | -60 | 14 | 3 | 41 | -1
O=C(NC(=S)Nc1nc2c(s1)CCCC2)c1ccccc1 | 30 | -222 | -163 | -52* | 23 | 44
CC(C)(C)Cc1nnc(NC(=O)CCc2ccccc2)s1 | -14 | -91 | -94 | -8 | -24 | 11
CC(=O)CCCC(NS(=O)(=O)CCC(Cl)(Cl)Cl)c1ccccc1 (configuration not stated) | -4 | 13 | 3 | 5 | -3 | -7
O=C(NCCNC(=O)Oc1cccc2ccccc12)Oc1cccc2ccccc12 | 38 | -75 | -95 | -11 | 35 | 19
Cc1cc(O)c(Sc2ncn[nH]2)cc1NS(=O)(=O)c1ccc(Cl)cc1 | -3 | 11 | 7 | 2 | -17 | 19
O=C(Cn1cc(S(=O)(=O)N2CCCC2)c(S(=O)(=O)N2CCCC2)c1)NCc1ccco1 | -6 | 8 | 5 | 7 | 12 | 4
Cc1ccc(C2=NN(C(=O)CN3CCN(C4CCS(=O)(=O)C4)CC3)C(c3ccco3)C2)cc1 (configuration not stated) | 71* | 37 | 16 | 4 | 66* | 27
O=S(=O)(Nc1nc2ccccc2nc1Nc1ccc2c(c1)OCO2)c1ccc(F)cc1 | 61* | -6 | 8 | -48 | 58* | 48
Cc1c(CCC(=O)N2CCC(C(=O)NCCCCCC(=O)O)CC2)c(=O)oc2cc3oc4c(c3cc12)CCCC4 | 24 | 29 | -10 | -7 | 2 | 28
CCOC(=O)c1ccc([N+](=O)[O-])c(CS(=O)(=O)c2ccc(Cl)cc2)c1 | -10 | 11 | 17 | -9 | -1 | 9
CCc1ccc(C(C(=O)NC2CCCC2)N(C(=O)/C=C/C(=O)Nc2cc(C)on2)c2ccccc2C)cc1 (configuration not stated) | 56* | 18 | 36 | -14 | 27 | 17
O=c1nc2s/c(=C\c3ccc(-c4ccccc4[N+](=O)[O-])o3)c(=O)n2nc1-c1ccccc1 | 57* | 5 | 2 | -5 | 42 | 6
O=C(NCC[C@H]1CC[C@H](NS(=O)(=O)c2ccccc2F)[C@@H](CO)O1)c1ccc(F)cc1 | / | 1 | / | / | / | /
COC(=O)c1[nH]c2ccccc2c1CN1CCOCC1 | -13 | 15 | 7 | 6 | 6 | -7
O=C1N(c2ccccc2C(F)(F)F)O[C@@]1(c1ccccc1)C1CCCC1 | 14 | 22 | 70* | -2 | -1 | 29
O=C(NC(=O)c1ccccc1)Nc1ccccc1 | 72* | -86 | -89 | 8 | 10 | -10
O=C(NCC(c1cccs1)N1CCOCC1)C1CCN(S(=O)(=O)c2c(Cl)cccc2Cl)CC1 (configuration not stated) | -12 | -1 | 15 | 14 | -5 | -10
O=C(Nc1ccccc1)Nc1cc(Cl)cc(Cl)c1 | 41 | -158 | -62 | -45 | 51* | 48
N#Cc1cc(C(=O)c2cc(Cl)ccc2O)cn(-c2ccccc2)c1=O | -9 | 5 | 14 | -7 | 4 | 9
COCCn1c(=NC(=O)c2ccc(S(=O)(=O)N3CCc4ccccc4C3)cc2)sc2cc(OC)ccc21 | -15 | 10 | 12 | -69* | 5 | 55*
COc1ccc(S(=O)(=O)N(C)C[C@H]2Oc3c(NC(=O)NC(C)C)cccc3C(=O)N([C@H](C)CO)C[C@@H]2C)cc1 | 4 | 3 | 4 | 3 | -9 | 6
